Assay outcomes (PubChem BioAssay)
ELG1 genotoxic = qHTS screen for small molecules that induce genotoxicity in human embryonic kidney (HEK293T) cells expressing luciferase-tagged ELG1 | Potency, µM (titrated, usually from 46 µM), for inactives: at the highest dose activity change, positive = activation, most hits filed as activators | AID 504466, 2011 | HEK293T ELG1-luciferase reporter, luminescence, 16 h | 1.3% of 330,000 active; note: % of control where 0% means no effect; nearly all actives have a fitted effect of over 60% in size
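Luminescence read-out: rising ELG1-luciferase signal, reflecting elevated ELG1 protein under genetic stress, flags genotoxic compounds. Cells were treated for 16 hr at 37 °C before ONE-Glo detection.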
NPC1 prom act = qHTS Assay for NPC1 Promoter Activators. Huh7 NPC1 promoter luciferase reporter, 24 h. Potency, µM (titrated, usually from 9.22 µM), for inactives: at the highest dose activation, usual class: activators. 2.4% of 320,000 active; note: % of control where 0% means no effect; nearly all actives have a fitted effect of over 60% in size
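Luminescence from an NPC1 promoter-driven luciferase reporter in stably transfected Huh7 cells was measured after 24 h compound treatment at 37 °C, followed by 10 min ambient incubation with luciferase detection reagent.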
Luc counter = Counterscreen for Luciferase (Kinase-Glo TM) Inhibition | Luciferin 4-monooxygenase (Photuris pensylvanica), Q27757 | Kinase-Glo luciferase, ATP luminescence, 8 min | Potency, µM (titrated, usually from 38.3 µM), for the others: at the highest dose activity change, negative = inhibition, most hits filed as inhibitors | 0.28% of 200,000 active | AID 1379, 2008; note: % is set by controls: 0 for no effect and ±100 for the full control effect; nearly all actives have a fitted effect of over 60% in size
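Light output from Kinase-Glo luciferase with luciferin and 10 uM ATP in 50 mM imidazole pH 7.2, KCl, MgCl2, Tween 20, BSA; compound pin-delivered, 8-min ambient incubation, then luminescence read.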
Rab9 promoter act = qHTS Assay for Rab9 Promoter Activators; 2.8% of 320,000 active; AID 485297, 2010; Huh7 Rab9 promoter-luciferase reporter, luminescence, 24 h; Potency, µM (highest dose often 9.22 µM), for the others: at the top dose activation, negative = inhibition, most hits filed as activators; note: % of control where 0% means no effect; nearly all actives have a fitted effect of over 60% in size
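Huh7 cells stably carrying Rab9 promoter–luciferase reporter, plated 1500 cells/well, compound added after 2 h and incubated 24 h at 37 °C; luciferase luminescence then read after 10 min with detection reagent.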
SMN2 splice enh = qHTS Assay for Enhancers of SMN2 Splice Variant Expression | HEK293 SMN2-luciferase splicing reporter, luminescence, 30-36 h | Potency, µM (series often up to 46.1 µM), without a hit: at the highest dose activity change, positive = activation, most hits filed as activators | 2.8% of 210,000 active | AID 1458, 2008; note: % of control where 0% means no effect; nearly all actives have a fitted effect of over 55% in size
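HEK293 cells carry an SMN2 […]–luciferase reporter in which exon 7 inclusion puts luciferase in frame. Cells were plated 10-12 h before compound addition, then incubated 30-36 h at 37C. ONE-Glo luminescence was read; sodium butyrate at 4.5 mM final served as control.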
FLuc counter = qHTS profiling assay for firefly luciferase inhibitor/activator using purifed enzyme and Km concentrations of substrates (counterscreen for miR-21 project) | AID 588342, 2011 | Luciferin 4-monooxygenase (Photinus pyralis), P08659 | purified FLuc, Km substrates, luminescence inhibition | Potency, µM (top dose mostly 57.5 µM), for inactives: at the highest dose activity change, negative = inhibition, actives largely listed as inhibitors | 6.9% of 360,000 active;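 note: plate controls were vehicle for no effect and reference inhibitor for full effect; nearly all actives have a fitted effect of over 55% in size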
Target sequence (P08659 whole entry, looked up): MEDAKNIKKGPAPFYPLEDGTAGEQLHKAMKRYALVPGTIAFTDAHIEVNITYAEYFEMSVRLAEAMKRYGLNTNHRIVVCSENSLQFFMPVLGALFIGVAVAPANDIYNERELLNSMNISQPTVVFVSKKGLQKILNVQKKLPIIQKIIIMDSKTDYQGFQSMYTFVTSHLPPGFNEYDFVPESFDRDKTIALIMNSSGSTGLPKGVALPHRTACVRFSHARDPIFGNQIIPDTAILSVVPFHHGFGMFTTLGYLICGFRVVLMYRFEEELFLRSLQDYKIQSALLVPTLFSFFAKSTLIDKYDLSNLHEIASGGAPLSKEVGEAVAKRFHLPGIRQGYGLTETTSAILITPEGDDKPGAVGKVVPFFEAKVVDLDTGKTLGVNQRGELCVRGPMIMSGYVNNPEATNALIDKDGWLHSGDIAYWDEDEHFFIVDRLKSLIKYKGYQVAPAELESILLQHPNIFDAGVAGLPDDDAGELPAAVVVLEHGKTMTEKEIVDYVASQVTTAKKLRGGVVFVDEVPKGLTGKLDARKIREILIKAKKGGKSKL
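Purified P. pyralis luciferase, 10 nM final, with Km-level 10 uM D-luciferin and 10 uM ATP in 50 mM Tris acetate pH 7.5, 10 mM Mg acetate, 0.01% Tween-20, 0.05% BSA; 6-point qHTS titration about 60 µM downward; luminescence read.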
The depositor's hits bear a star; ? = inconclusive; · = not tested or not shown; ! = not confirmed by another sample; [ ] = dose if it differs, or a comment. In the library only some 7.3% were active in any assay of this set; here they are far more common. Calls come from the whole dose curve; as a rule, active = well fitted curve in the direction sought with a large enough effect; inconclusive = small, poorly fitted or top-dose-only effect, or another doubt; inactive = no such curve, though single readings can be large; an effect the other way counts as inactive or inconclusive. Potency is the fitted concentration of half-maximal effect.

SMILES	ELG1 genotoxic	NPC1 prom act	Luc counter	Rab9 promoter act	SMN2 splice enh	FLuc counter
Oc1[nH]c(=S)sc1C=C1N=c2ccccc2=N1	?	?	·	27%	·	6µM*
CC(C)Cc1ccc(/C=C/C(=O)NC2CC2)cc1	16µM*	?	0%	3.5µM*	?	4.8µM*
COc1ccc(-c2nc3sc(CCNC(=O)C(=O)Nc4ccc(C)c(C)c4)c(C)n3n2)cc1	·	·	·	·	·	-5%
CCOc1ccc(Nc2nc(-c3sc(N)nc3C)cs2)cc1	10%	?	·	26%	·	15µM*
Oc1ccc(-c2nnc(-c3ccc(O)cc3)nn2)cc1	18%	3.2µM*	-4%	4µM*	14µM*	2.7µM*
COc1cccc2c1Oc1ncccc1N(C(=O)Nc1cccc(Cl)c1)C2	·	·	·	·	·	5%
CCCOc1ccccc1C(=O)N1CCCCC1CCN1CCCCC1 (stereo unspecified)	·	·	·	·	-6%	0%
Cc1ccc(S(=O)(=O)N2CCOCC2)cc1NC(=O)COC(=O)CNC(=O)c1ccc(C(C)(C)C)cc1	-2%	-2%	-5%	-2%	?	0.95µM*
CCCn1c(=O)c2sccc2n2c(CCCC(=O)NCCOC)nnc12	·	·	·	·	·	-1%
CCOc1ccccc1NC(=O)Cn1c(=O)n(Cc2ccccc2)c(=O)c2c(C)c(C)sc21	·	·	·	·	-3%	-5%
Nc1cc2sc(-c3ccc(C(=O)O)cc3)nc2cc1Cl	?	0.79µM*	?	0.56µM*	1.4µM*	0.67µM*
Cc1c(/C=N/NC(=O)c2cccs2)c2ccccc2n1Cc1ccccc1Cl	-2%	17%	·	21%	·	8.5µM*
Cc1ccc(N2CCN(C(=O)NCc3noc4ccc(C)cc34)CC2)c(C)c1	·	·	·	·	·	-3%
COc1ccc2c(c1)c1c(c(=O)n(-c3cccc(Cl)c3)c(=O)n1CC(=O)N1CCCC1)n2C	·	·	·	·	·	-1%
CCCC(=O)Nc1ccc(C(=O)Nc2cccc(OC)c2)cc1	12%	21%	-19%	12%	-7%	?
Cc1cccc(C)c1NC(=O)Cn1c(=O)n(Cc2ccccc2)c(=O)c2c(C)c(C(=O)N(C)C)sc21	·	·	·	·	·	-3%
COc1ccc(NC(=O)NC2CCCc3ccccc32)cc1OC (stereo unspecified)	6.5µM*	?	·	0%	·	?
O=C(NC(C(=O)c1ccccc1)N1CCCCCC1)c1ccco1 (stereo unspecified)	2%	1%	0%	2%	10%	3%
CCOc1ccc(NC(=O)Cn2nc(-c3ccncc3)ccc2=O)cc1	·	·	·	·	·	-14%
COC(=O)c1ccc(-c2ccc(/C=N/NC(=O)Cc3nnc(N)s3)o2)cc1	8%	4.5µM*	·	?	·	?
O=C(O)Cc1sc(Nc2ccccc2Cl)nc1-c1ccccc1	·	·	·	·	69%	3.4µM*
COc1ccc(C(=O)Nc2ccccc2C(=O)NCc2cccnc2)cc1OC	-11%	-4%	·	3%	·	0%
CC(C)[C@@H](CC(=O)N[C@@H]1CCCC[C@H]1C(=O)N[C@H](CC(=O)N[C@@H](CCC(=O)O)CC(=O)O)Cc1c[nH]c2ccccc12)NC(=O)C[C@H](Cc1c[nH]c2ccccc12)NC(=O)[C@@H]1CNCC[C@H]1N	·	·	0%	·	3%	·
CCOc1ccc(Nc2nc(Cc3nnc(SCC(N)=O)o3)cs2)cc1	5%	-2%	0%	-1%	-13%	15µM*
CC(C(=O)O)c1ccc(C(=O)c2ccccc2)s1 (stereo unspecified)	?	6%	·	29%	·	17µM*
SMILES	ELG1 genotoxic	NPC1 prom act	Luc counter	Rab9 promoter act	SMN2 splice enh	FLuc counter
CC(C)(C)c1ccc(C(=O)Nc2nnc(SCC(=O)NCC3CCCO3)s2)cc1 (stereo unspecified)	?	0.5µM*	·	0.32µM*	·	0.076µM*
Cc1nn(-c2ccccc2)c(C)c1/C=N/NC(=O)c1cc(-c2ccc(Cl)s2)[nH]n1	-8%	-25%	-1%	-19%	-15%	11µM*
Cc1ccc2nc(SC(C)C(=O)N3CCCCC3)[nH]c2c1 (stereo unspecified)	6%	25%	0%	12%	21%	?
Cc1ccc(-c2nn(-c3ccccc3)cc2C=C2C(=O)CC(C)(C)CC2=O)cc1	0%	-2%	2%	-1%	-16%	24µM*
C[C@H](NC(=O)c1cc2c(cn1)[nH]c1ccccc12)C(=O)O	1%	2%	·	4%	·	?
Cc1ccc(-c2nnc(NC(=O)c3ccco3)s2)cc1	4.6µM*	2.2µM*	·	2.2µM*	·	1.5µM*
COc1ccc(-c2cc(C(=O)NCCc3ccc(S(N)(=O)=O)cc3)c3ccccc3n2)cc1	-16%	4%	-15%	26%	-12%	7.6µM*
CN=c1scc(-c2ccccc2F)n1/N=C(\C)c1cccnc1	?	1.4µM*	-3%	1.8µM*	11µM*	7.6µM*
O=C(COc1ccc(Cl)cc1)Nc1ccc2nc(SCC(=O)N3CCCC3)sc2c1	·	·	·	·	·	-15%
S=c1nc(C2COc3ccccc3O2)[nH][nH]1 (stereo unspecified)	0%	0%	-2%	-2%	0%	-16%
CC(C)n1cnc2cc(NCc3ccccc3O)ccc21	15%	19%	·	?	·	21µM*
CCOC(=O)Cc1csc(NC(=O)Nc2ccc(Cl)cc2)n1	-6%	-6%	·	-7%	·	6µM*
CCOc1ccc(-c2cc(C(=O)N3CCN(c4cccc(C)c4)C(C)C3)c3ccccc3n2)cc1 (stereo unspecified)	·	·	·	·	·	2.4µM*
CC1CCN(C(=O)/C=C/c2ccc(C(C)(C)C)cc2)CC1	?	18%	-1%	29%	22%	15µM*
CN1CCN(c2ccc(-c3nc(-c4ccccc4)no3)cc2[N+](=O)[O-])CC1	·	·	·	·	·	-12%
